Gli-Sufu block = Gli-Sufu pathway antagonism. Sufu-KO-LIGHT fibroblasts, Gli luciferase reporter luminescence. inhibition, % at 5 µM. 0.74% of 340,000 active;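 active means inhibition above about 55%, limit read from the data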;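 further: 0% = DMSO-treated cells and 100% = wells with medium but no cells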
697 NFkB inh = lowers PMA/ionomycin-induced NF-kB signal in 697 B cells; 697 B-cell NF-kB luciferase reporter, 16 h; AID 435022; 0.33% of 330,000 active; inhibition, % at 4 µM; in the data active means inhibition above about 35%
Beta apoptosis = blocks beta cell apoptosis. INS-1E cytokine-induced death, ATP luminescence, 48 h; percent of positive-control rescue, neutral wells zero. protection from apoptosis, % (test concentration not listed). 0.8% of 300,000 active. AID 435005;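 active means Every replicate reaches about 75%, or at least half do and their mean reaches it too, limit read from the data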;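 further: 0% = cytokine-treated negative control wells and 100% = positive control rescue; higher means more ATP so stronger rescue from cytokine killing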
CSC inhib = blocks cancer stem cells | inhibition, % at 7.5 µM | AID 2717 | cancer stem cell-like cells viability, luminescence | 1.1% of 300,000 active; in the data active means inhibition above about 75%; tested in HMLE shEcad cells
Jurkat NFkB inh = inhibitors of the PMA/ionomycin-induced NF-kB reporter in Jurkat cells; PMA/ionomycin-induced NF-kB luciferase reporter, luminescence; inhibition, % at 4 µM; 0.53% of 330,000 active; in the data active means inhibition above about 50%
Mdm2 MdmX PPI = human Mdm2/MdmX binding inhibition; O15151+Q00987; SaOS-2 split-luciferase Mdm2/MdmX complementation, luminescence; inhibition, % at 8 µM; 3% of 330,000 active;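 active means inhibition of at least 50% at 8 µM in the primary screen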
Target sequence (O15151 whole entry, looked up): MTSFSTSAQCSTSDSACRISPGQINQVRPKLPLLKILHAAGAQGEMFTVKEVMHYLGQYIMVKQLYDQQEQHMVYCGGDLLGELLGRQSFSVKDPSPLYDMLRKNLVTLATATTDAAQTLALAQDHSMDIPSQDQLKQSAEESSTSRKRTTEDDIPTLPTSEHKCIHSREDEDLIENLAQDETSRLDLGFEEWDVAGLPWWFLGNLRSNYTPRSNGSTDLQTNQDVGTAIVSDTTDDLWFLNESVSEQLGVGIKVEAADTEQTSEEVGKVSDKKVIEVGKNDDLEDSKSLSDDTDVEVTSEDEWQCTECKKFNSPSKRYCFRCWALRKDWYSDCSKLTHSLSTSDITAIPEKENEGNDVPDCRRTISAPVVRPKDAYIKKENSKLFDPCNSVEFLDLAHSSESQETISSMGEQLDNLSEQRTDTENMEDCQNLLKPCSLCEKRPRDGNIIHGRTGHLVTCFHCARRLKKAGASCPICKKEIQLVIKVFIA
Target sequence (Q00987 whole entry, looked up): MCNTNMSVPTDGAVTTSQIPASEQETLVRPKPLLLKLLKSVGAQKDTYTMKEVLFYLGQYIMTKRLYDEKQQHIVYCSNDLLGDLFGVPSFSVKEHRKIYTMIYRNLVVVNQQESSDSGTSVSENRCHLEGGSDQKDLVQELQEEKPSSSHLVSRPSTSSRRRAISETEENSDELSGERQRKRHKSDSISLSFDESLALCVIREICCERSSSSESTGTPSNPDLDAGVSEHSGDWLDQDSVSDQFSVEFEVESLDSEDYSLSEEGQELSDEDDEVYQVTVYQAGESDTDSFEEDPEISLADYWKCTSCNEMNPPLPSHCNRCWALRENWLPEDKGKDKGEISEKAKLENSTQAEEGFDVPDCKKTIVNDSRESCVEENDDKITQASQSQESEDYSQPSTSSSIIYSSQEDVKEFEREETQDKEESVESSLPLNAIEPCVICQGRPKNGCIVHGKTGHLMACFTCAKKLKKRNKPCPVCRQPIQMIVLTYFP
Mdm2 MdmX conf = human Mdm2/MdmX binding inhibition, confirmed; shares compounds with Mdm2 MdmX PPI; luminescent assay; inhibition, % at 8 µM; 55% of 10,000 active; AID 489028; in the data active means inhibition above about 40%
Full FLuc ctr = full-length luciferase inhibition in Mdm2/MdmX counter-screen | shares compounds with Mdm2 MdmX PPI | SaOS-2 full-length luciferase counterscreen, luminescence | inhibition, % at 8 µM | 77% of 6,200 active;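 active means mean inhibition at 8 µM reaching about 37%, which flags the compound as non-specific, limit read from the data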;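 further: p53-null SaOS-2 cells with luciferase driven by a doxycycline-inducible promoter; compound on cells about two nights before reading with doxycycline added after day one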
Active calls of the source: *. The list is not random: actives were taken first. Their share in the collection is about 4.5%.

What do the screens show for `COc1ccc(-n2c(SCC(N)=O)nnc2-c2ccc(NS(=O)(=O)c3ccc(C)cc3)cc2)cc1`?
Gli-Sufu block: 4.0; 697 NFkB inh: -14.5; Beta apoptosis: 3.7; CSC inhib: -7.9; Jurkat NFkB inh: -4.9; Mdm2 MdmX PPI: 4.2

What do the screens show for `CCN(Cc1ccccc1)S(=O)(=O)c1c(C)[nH]c(C)c1C(=O)N1CCCCC1`?
Gli-Sufu block: -8.3; 697 NFkB inh: -5.2; CSC inhib: -6.3; Jurkat NFkB inh: 13.1; Mdm2 MdmX PPI: 16.1

What do the screens show for `Cc1ccc(S(=O)(=O)N2CCOCC2)cc1NS(=O)(=O)c1ccc(F)c(F)c1`?
Gli-Sufu block: -3.6; 697 NFkB inh: 23.5; Beta apoptosis: -1.3; CSC inhib: -4.7; Jurkat NFkB inh: 1.7; Mdm2 MdmX PPI: 9.5

What do the screens show for `COC(=O)[C@@]1(Cc2ccccc2)[C@H]2C(=O)N(Cc3ccccc3)C(=O)[C@H]2[C@H]2CN=C(SCC(=O)c3ccccc3)N21`?
Gli-Sufu block: 2.5; 697 NFkB inh: -1.4; Mdm2 MdmX PPI: 54.0*; Mdm2 MdmX conf: 54.7*; Full FLuc ctr: 49.5*

Results for Cc1nn(C)c(C)c1CNC(=O)Nc1cccc(Cl)c1 ?
Gli-Sufu block: -47.8; 697 NFkB inh: -42.0; Beta apoptosis: -3.9; CSC inhib: 0.1; Jurkat NFkB inh: -47.4; Mdm2 MdmX PPI: -40.3

What do the screens show for `CCCN1CCN(C(=S)Nc2ccc3nc(N4CCN(CC)CC4)cc(C)c3c2)CC1`?
Gli-Sufu block: 3.5; 697 NFkB inh: -25.2; Beta apoptosis: -7.9; CSC inhib: 30.2; Jurkat NFkB inh: -12.2; Mdm2 MdmX PPI: 50.4*; Mdm2 MdmX conf: 43.1*; Full FLuc ctr: 46.2*

How did COc1ccc(Cl)cc1NC(=O)CN(C)C(=O)c1ccc(COc2ccccc2)cc1 do in these assays?
Gli-Sufu block: 10.3; 697 NFkB inh: 1.9; Beta apoptosis: 3.0; CSC inhib: 27.2; Jurkat NFkB inh: -2.8; Mdm2 MdmX PPI: 11.3

What do the screens show for `NC(=O)c1ccc(NC(=O)COC(=O)c2c3c(nc4ccccc24)/C(=C\c2cccs2)CCC3)cc1`?
Gli-Sufu block: -1.9; 697 NFkB inh: 21.1; Beta apoptosis: 59.7; CSC inhib: 115.2*; Jurkat NFkB inh: 8.3; Mdm2 MdmX PPI: 85.2*; Mdm2 MdmX conf: 75.0*; Full FLuc ctr: 77.1*

Results for Cc1cc(C)n(CC(=O)NNC(=O)c2ccc(S(C)(=O)=O)cc2)n1 ?
Gli-Sufu block: -1.0; 697 NFkB inh: 16.5; Beta apoptosis: -0.2; CSC inhib: -6.1; Jurkat NFkB inh: -2.3; Mdm2 MdmX PPI: 18.6

What do the screens show for `Oc1ccc(CN2CCc3ccccc3C2)c2cccnc12`?
Gli-Sufu block: 84.3*; 697 NFkB inh: -2.9; Beta apoptosis: 112.5*; CSC inhib: 60.5; Jurkat NFkB inh: 37.0; Mdm2 MdmX PPI: 51.1*; Mdm2 MdmX conf: 77.7*; Full FLuc ctr: 24.4

Results for C#CCOc1ccc(/C=C2\SC(=S)N(Cc3cccnc3)C2=O)cc1 ?
Gli-Sufu block: 19.9; 697 NFkB inh: -19.1; CSC inhib: 78.5*; Jurkat NFkB inh: 8.5; Mdm2 MdmX PPI: 60.3*; Mdm2 MdmX conf: 70.5*; Full FLuc ctr: 55.4*

Results for Cc1ccc(-c2cc(C(=O)N/N=C/c3cccnc3)c3ccccc3n2)cc1C ?
Gli-Sufu block: -42.8; 697 NFkB inh: -71.5; Beta apoptosis: 11.8; CSC inhib: 2.6; Jurkat NFkB inh: -13.2; Mdm2 MdmX PPI: 44.2

What do the screens show for `COc1ccccc1NC(=O)CN1CCN(C2c3ccccc3-c3ccccc32)CC1`?
Gli-Sufu block: 0.3; 697 NFkB inh: -6.6; Beta apoptosis: 3.9; CSC inhib: 59.5; Jurkat NFkB inh: 15.0; Mdm2 MdmX PPI: 38.2

How did Cc1cc(C(=O)CSc2nnc(-c3ccc(F)cc3)o2)c(C)n1CC1COc2ccccc2O1 (stereo not given) do in these assays?
Gli-Sufu block: 7.8; 697 NFkB inh: 3.2; Beta apoptosis: -1.8; CSC inhib: 63.8; Jurkat NFkB inh: 14.4; Mdm2 MdmX PPI: 61.8*; Mdm2 MdmX conf: 22.8
